Experimental data as given in PubChem BioAssay AID894 (National Center for Advancing Translational Sciences (NCATS), 2007).
Screen size: about 150,000 compounds; about 6,500 (4.3%) were called active. Inconclusive results (about 12%) are left out. This is one part of a sample in which actives are shown more often than they occur. A number with no mark means an inactive call. Calls come from the whole dose curve; as a rule, active = well fitted inhibition curve with a large enough effect (not every such curve was filed as active); inconclusive = small, poorly fitted or top-dose-only effect, or another doubt; inactive = no such curve, though single readings can be large or run the other way.

biological target: 15-hydroxyprostaglandin dehydrogenase [NAD(+)] (Homo sapiens) (UniProt P15428); assay: qHTS Assay for Inhibitors of HPGD (15-Hydroxyprostaglandin Dehydrogenase); settings: purified HPGD, NADH fluorescence kinetic, PGE2 substrate; activity change, negative = inhibition: hits give low values
Outline: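 NADH formation kinetics: reaction with 30 uM PGE2 and 1 mM NAD+ (final), 20 nM enzyme, Tris-HCl pH 8 with Tween 20, after 15 min compound preincubation at room temperature. Fluorescence change, last versus first of five reads.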
% is set by controls: 0 for no effect and ±100 for the full control effect; potency is the fitted concentration of half-maximal effect.

15-hydroxyprostaglandin dehydrogenase [NAD(+)] (Homo sapiens), sequence (P15428 whole entry, looked up): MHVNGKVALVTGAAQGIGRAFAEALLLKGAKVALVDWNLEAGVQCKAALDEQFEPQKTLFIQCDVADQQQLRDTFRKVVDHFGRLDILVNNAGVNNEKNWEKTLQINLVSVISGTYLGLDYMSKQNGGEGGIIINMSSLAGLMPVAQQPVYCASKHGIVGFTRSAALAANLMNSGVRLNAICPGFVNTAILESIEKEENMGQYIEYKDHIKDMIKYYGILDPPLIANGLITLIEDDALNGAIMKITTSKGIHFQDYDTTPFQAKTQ

Row | Structure (SMILES) | activity change, negative = inhibition [%] | Potency
1 | Cc1ccnc(-n2sc3ccccc3c2=O)n1 |  | 0.794 µM (active)
2 | Cc1cc(Cl)ccc1NC(=S)NCCCN1CCCC1=O | -1.25 | 
3 | COc1ccc(NC(=S)N2CCCC(CO)C2)c(OC)c1 (configuration not stated) | -2.74 | 
4 | O=C(Nc1cccc([N+](=O)[O-])c1)c1ccc2c(c1)OCO2 | -1.46 | 
5 | CCn1ncc(Br)c1C(=O)Nc1cc(C)ccc1F | 0.199 | 
6 | COc1ccc([N+](=O)[O-])cc1N(CC(O)Cn1nnc2ccccc21)S(=O)(=O)c1ccc(C)cc1 (configuration not stated) |  | 28.2 µM (active)
7 | COc1ccc(C2NC(=S)NC3=C2CCc2ccccc23)cc1OC (configuration not stated) | -17.9 | 
8 | Cc1ccc(NC(=S)NC(=O)/C=C/c2ccc(Cl)cc2)cc1 | -18.9 | 
9 | C=CC1=C2C=C(C3CC3)N(CC(C)C)C=C2C(=O)C(C)(OC(=O)c2ccco2)C1=O (configuration not stated) | -3.22 | 
10 | CCOC(=O)c1c(/N=C/C2C(=O)CC(C)(C)CC2=O)sc(C)c1C | -11.6 | 
11 | CC1CCCN(c2ccc(C(=O)NCCc3ccccc3)cn2)C1 (configuration not stated) |  | 17.8 µM (active)
12 | Cc1nn(Cc2ccccc2)c(Cl)c1C(=O)OC1CCOC1=O (configuration not stated) |  | 15.8 µM (active)
13 | O=C(CS(=O)(=O)Cc1ccccc1)NCC1CCCO1 (configuration not stated) | -19.1 | 
14 | O=c1onc(-c2cccs2)n1Cc1ccccc1 | -5.59 | 
15 | COc1ccccc1NC(=O)C1=C(C)NC2=C(C(=O)CCC2)C1c1ccc(C)o1 (configuration not stated) | -4.54 | 
16 | O=C(Cn1cnc2c(cnn2-c2ccccc2)c1=O)NCc1ccccc1 | -9.12 | 
17 | COc1cc(OC)nc(NC(=O)CCl)n1 | -16.6 | 
18 | C/C(=N\NC(=O)c1ccccc1C)c1ccc(N2CCOCC2)cc1 | -15.3 | 
19 | COc1ccccc1CNc1ncnc2ccc(-c3c(C)noc3C)cc12 |  | 6.31 µM (active)
20 | COc1cc(C(=S)N2CCOCC2)cc(OC)c1OC(=O)c1cc([N+](=O)[O-])cc([N+](=O)[O-])c1 | -12 | 
21 | C=CCOc1c(Br)cc(/C=N\n2nnnc2N)cc1OC | -12.6 | 
22 | Nc1nc(SCc2ccccc2Cl)n[nH]1 | -3 | 
23 | Cn1cnc([N+](=O)[O-])c1Nc1ccccc1O | -2.73 | 
24 | Cc1nnc(SCC(=O)N2CCOCC2)[nH]c1=O | -12.2 | 
25 | Cc1ccccc1NC(=S)Nc1cccc([N+](=O)[O-])c1 | -3.09 | 
26 | CCc1ccc(NC(=O)c2ccc(Cn3cc([N+](=O)[O-])cn3)cc2)cc1 | -0.318 | 
27 | CCS(=O)(=O)N1Cc2ccccc2CC1C(=O)Nc1nc2ccc(F)cc2s1 (configuration not stated) | -14 | 
